Gal4-VP16 FLuc – Gal4-VP16 reporter inhibition counter-screen; hit rate 3.5% among 310,000; Drosophila S2 Gal4-VP16 UAS-luciferase, luminescence, 20 h; Potency, µM (highest dose often 53.6 µM), without a hit: at the highest dose activity, negative = inhibition, usual class: inhibitors; AID 2546;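 also: Gal4-VP16 expression switched on by copper sulfate through the metallothionein promoter; potency is read from the fitted curve at half-maximal effect; % is scaled to controls: 0 for no effect and ±100 for the full control effect; nearly all actives have a fitted effect of over 50% in size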
RORg inh – blocks mouse ROR gamma transcriptional activity; Drosophila S2 Gal4-RORgamma UAS-luciferase reporter, 20 h; P51450; AID 2551; Potency, µM (titrated, usually from 53.6 µM), without a hit: top-dose activity change, negative = inhibition, hits mostly inhibitors; hit rate 5.4% among 310,000; also: potency is read from the fitted curve at half-maximal effect; % is scaled to controls: 0 for no effect and ±100 for the full control effect; nearly all actives have a fitted effect of over 60% in size
Target sequence (P51450 whole entry, looked up, the tested form may be a part): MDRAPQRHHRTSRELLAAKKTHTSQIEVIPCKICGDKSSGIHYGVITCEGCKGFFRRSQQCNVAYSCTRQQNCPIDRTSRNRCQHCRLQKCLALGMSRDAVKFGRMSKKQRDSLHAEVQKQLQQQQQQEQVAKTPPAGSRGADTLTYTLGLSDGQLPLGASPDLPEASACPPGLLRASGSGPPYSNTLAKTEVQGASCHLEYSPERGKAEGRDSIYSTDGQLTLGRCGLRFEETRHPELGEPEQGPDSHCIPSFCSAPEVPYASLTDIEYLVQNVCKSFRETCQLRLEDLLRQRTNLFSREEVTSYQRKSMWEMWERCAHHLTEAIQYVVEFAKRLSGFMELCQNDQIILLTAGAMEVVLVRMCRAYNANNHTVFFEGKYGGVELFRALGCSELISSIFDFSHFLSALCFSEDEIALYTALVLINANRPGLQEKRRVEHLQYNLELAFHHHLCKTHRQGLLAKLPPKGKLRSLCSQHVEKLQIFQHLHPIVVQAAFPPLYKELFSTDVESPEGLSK
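Drosophila Schneider cells stably carrying a metallothionein-driven Gal4 DBD–ROR gamma fusion and a UAS-Photinus luciferase reporter were exposed to compound for 1 hr, then induced with copper sulfate (700 uM final) for 20 hr at ambient temperature before luminescence reading.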
uPA surface inh – inhibitors of cell surface uPA generation | AID 540303 | hit rate 0.31% among 330,000 | Potency, µM (top dose mostly 38.3 µM), for inactives: top-dose activity change, negative = inhibition, most hits filed as inhibitors | cell surface uPA generation assay, qHTS; active = well fitted inhibition curve with a large enough effect; inconclusive = small, poorly fitted or top-dose-only effect; inactive = no such curve, though single readings can be large or run the other way; tested in mouse RAW 264.7 cells; also: potency is read from the fitted curve at half-maximal effect; % is scaled to controls: 0 for no effect and ±100 for the full control effect; nearly all actives have a fitted effect of over 55% in size
TRPV1 PAM – human TRPV1 potentiation; Q8NER1; TRPV1-expressing cells, Fluo-8 calcium influx, capsaicin EC20 potentiation; potentiation, % at 8.33 µM; hit rate 0.02% among 320,000; AID 540277; in the data active = potentiation above about 80%; inconclusive = between about 30% and that limit; also: 0% is about no effect
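TRPV1-expressing cells were cultured overnight at 35.5C and loaded with Fluo-8 calcium dye for 40 to 90 min at room temperature. After a 10 s baseline, compound was added and calcium influx was read kinetically for 3 min (ex 480/em 520 nm).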
TRPV1 ag – agonists of human vanilloid receptor 1 (TRPV1); TRPV1-expressing cells, Fluo-8 calcium influx, agonist mode; activation, % at 8.33 µM; hit rate 0.19% among 320,000; AID 540275; in the data active = activation above about 80%; inconclusive = between about 30% and that limit; also: 0% is about no effect
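Cells expressing TRPV1 were dye-loaded with Fluo-8 and read kinetically: 10 s baseline, 3 min after compound (agonist portion), then 2 min after EC20 capsaicin (allosteric enhancer portion). Calcium-bound dye fluorescence at 480/520 nm.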
Starred values were filed as active, the others as inactive; ? = inconclusive; nt = no result shown; [ ] = remark or other dose. The list is not random: actives were taken first. Their share in the collection is about 5.8%. Unless noted, calls follow the shape of the dose curve; as a rule, active = well fitted curve in the direction sought with a large enough effect; inconclusive = small, poorly fitted or top-dose-only effect, or another doubt; inactive = no such curve, though single readings can be large; an effect the other way counts as inactive or inconclusive.

SMILES	Gal4-VP16 FLuc	RORg inh	uPA surface inh	TRPV1 PAM	TRPV1 ag
COCCNC(=O)C1CC(c2ccccc2C(F)(F)F)=NO1 (configuration not stated)	nt	nt	-3%	-5	0
S=c1[nH]nc(CN2CCCC2)n1Cc1ccccc1	-8%	11µM*	3%	5	2
Cc1cc(C(=O)COc2ccccc2C(N)=O)c(C)n1CC1CCCO1 (configuration not stated)	10µM*	-34%	0%	-1	1
O=C(CCn1c(=O)c2ccccc2n(Cc2ccccc2)c1=O)NC1CCN(Cc2ccccc2)CC1	-4%	0.11µM*	-23%	-2	3
Oc1ccc(CN2CCCc3ccccc32)c2cccnc12	13µM*	7.9µM*	-9%	2	1
COC(=O)CNC(=O)C1(C)C=CC2(CCCCC2)N1C(C)=O (configuration not stated)	-1%	-2%	nt	nt	nt
COc1ccc(NC(=S)/N=C(\N)Nc2nc(C)c3ccc(C)cc3n2)cc1	2µM*	0.63µM*	-29%	10	11
O=C(/C(=C(\O)c1ccccc1)c1nc2ccccc2[nH]1)c1ccccc1	?	7.9µM*	1%	-23	19
O=[N+]([O-])c1cc2oc3c(c2c(C=NCc2ccncc2)c1O)CCCC3	?	13µM*	-1%	2	-1
CCNc1ccc(C(=O)OCC(=O)Nc2cc(C)on2)cc1[N+](=O)[O-]	nt	nt	6%	3	0
O=C(O)CCCc1nc(-c2ccccc2)no1	?	14µM*	2%	-11	4
CN(C)C(=O)/C(C#N)=C\c1cc(Br)c(Sc2ccc(Cl)cc2)o1	10µM*	?	0%	4	?
CCOc1ccc(C2NC(=O)C(C#N)=C(S)N2c2cccc(C)c2)cc1OC (configuration not stated)	-11%	-34%	1%	6	2
CC(C)(C)OC(=O)N1CCC[C@H]1C(O)(c1ccccc1)c1ccccc1	5%	-18%	nt	nt	nt
COc1ccccc1CCN1CCCC(CN(C)CC(C)(C)CO)C1 (configuration not stated)	-5%	18%[1.91 µM]	7%	-1	1
Cc1nn(-c2ccccc2)c(N)c1N=Nc1ccc2ccccc2c1	3%	1.1µM*	-2%	-6	8
O=[N+]([O-])c1ccccc1/C=C/C=N/n1c(-c2ccccc2)n[nH]c1=S	1%	6.3µM*	-6%	-3	3
O=C(COC(=O)c1ccccc1NC(=O)c1ccco1)NCCC1=CCCCC1	9%	13%	-2%	-2	14
CCCCCCn1c2c(c(=N)c3c1CCC3)CCC2	11µM*	11µM*	nt	-17	17
N#Cc1c(N2CCCC(O)C2)nc(N)c2c(N)nc3c(c12)CC(=O)N3C12CC3CC(CC(C3)C1)C2 (configuration not stated)	?	4µM*	-8%	12	-1
Cc1cc(/C=N/O)c(C)n1-c1ccc(Br)cc1	-9%	?	7%	3	4
COCCCN(C(=S)Nc1cc(C)cc(C)c1)C(C)c1ccncc1 (configuration not stated)	?	13µM*	2%	4	-2
CC1(C)CC(=O)C(C=NCCN2CCN(C3CC(=O)N(c4ccc(Br)cc4)C3=O)CC2)=C(O)C1 (configuration not stated)	3%	8%	-6%	13	1
O=C(NC1CCCCC1)C(=S)NCCc1ccccc1	2%	20%	3%	6	0
CNC(=O)CC1C(=O)N(c2ccc(OC)cc2)C(=S)N1NC(=O)c1cccc(F)c1 (configuration not stated)	?	7.1µM*	10%	-5	6
SMILES	Gal4-VP16 FLuc	RORg inh	uPA surface inh	TRPV1 PAM	TRPV1 ag
COc1cc(OC)cc(C(=O)NCC(=O)OCC(=O)/C=C2/N(C)c3ccccc3C2(C)C)c1	18µM*	-12%	-4%	0	13
CC[C@H](C)[C@H](NC(=O)[C@H](Cc1ccc(O)cc1)NC(=O)[C@@H](NC(=O)[C@H](CCCN=C(N)N)NC(=O)[C@@H](N)CC(=O)O)C(C)C)C(=O)N[C@@H](Cc1ccc(N)cc1)C(=O)N1CCC[C@H]1C(=O)N[C@@H](Cc1ccccc1)C(=O)O	-8%	-18%	nt	nt	nt
O=C(C[n+]1ccccc1)Nc1c(Cl)cc(Cl)cc1Cl	?	?	3%	9	-5
O=C(Nc1ncccn1)C1c2ccccc2Oc2ccccc21	-1%	-16%	5%	9	2
CCOC(=O)C1CCN(C(=S)Nc2cccc(C)c2C)CC1	-9%	11µM*	-1%	-3	2
CCc1ccccc1OCC(=O)Nc1nc(-c2cccnc2)cs1	11µM*	3.2µM*	-2%	-6	2
N#CCCN(C(=O)CCl)c1cccc(Cl)c1	-27%	13µM*	?	0	-5
Cc1ccc2nc(NC(=O)CCCc3nc4ccccc4s3)sc2c1	15%	19%	-1%	?	10
Cc1ccc(S(=O)(=O)N(C)c2ccc(OC(=O)c3cc(=O)[nH]c4ccccc34)cc2)cc1	nt	nt	10%	nt	nt
Cc1cc(=O)[nH]c(SCC(=O)N2CCN(S(=O)(=O)c3ccccc3)C2)n1	0%	8%	-1%	22	3
C=CCN=C1NN=C(c2cc(C)n(CC=C)c2C)CS1	?	11µM*	-7%	3	-3
COc1ccc(CC(=O)NNC(=S)Nc2ccccc2)cc1Cl	3%	?	3%	15	-7
CCOC(=O)CSc1nnc([C@H](CC(C)C)NC(=O)OC(C)(C)C)o1	2%	13µM*	-1%	1	0
COc1ccc(-c2nc3cnc(N4CCOCC4)nc3n(CCc3ccccc3)c2=O)cc1	-6%	-2%	nt	nt	nt
COc1ccc(-c2c(-c3ccc(OCC(=O)NN)cc3O)n[nH]c2C(F)(F)F)cc1	4.5µM*	6.3µM*	-2%	-19	25
COc1ccc(CNC(=S)N/N=C/c2ccc(O)c(OC)c2)cc1	16µM*	10µM*	-5%	9	-2
O=C(Cl)c1cccc([N+](=O)[O-])c1	-7%	-8%	nt	nt	nt
CCOC(=O)Cc1csc(NC(=O)c2csc3c2CCCC3)n1	-18%	13µM*	7%	-2	1
O=C(COc1ccccc1)NCC1(N2CCCCC2)CCCCC1	-5%	0%	3%	-6	2
O=C(NNc1cc(N2CCOCC2)nc(N2CCOCC2)n1)C12CC3CC(CC(C3)C1)C2	-4%	-6%	-1%	-1	-4
S=C(NCCc1ccccn1)NC1CC2CCC1C2 (configuration not stated)	?	6.3µM*	9%	3	-3
CC(=O)c1cccc(NC(=S)N2c3ccccc3CC2C)c1 (configuration not stated)	1%	?	-6%	-8	8
CCOC(=O)C(=Cc1ccc2c(c1)OCO2)c1ccccc1	nt	nt	3%	nt	nt
O=C(Nc1ccc(-c2nc3ccccc3s2)c(OC(=O)c2ccccc2)c1)c1ccccc1	-20%	1.3µM*	0%	3	1
CCCc1cc(C(=O)NNC(=S)Nc2cccc(C)c2)cs1	?	2.2µM*	-4%	6	3
